High-throughput results: PubChem, several laboratories
V-ATPase pH = regulators of yeast V-ATPase proton transport | S. cerevisiae, pHLuorin cytosolic pH fluorescence | response, % at 10 µM | actives 0.37% (n = 350,000) | AID 504577; in the data active = response mostly above about 7.3%, no sharp cut-off; inactive = mostly below about 5.4%; also: actives read high
NALP3 yeast inh = inhibitors of NALP3 inflammasome in yeast; Yeast reconstituted NLRP3/ASC/caspase-1, beta-gal luminescence, 24 h; inhibition, % at 10 µM; actives 0.39% (n = 330,000);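 active = inhibition of 50% or more; inactive = inhibition below 50%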
NALP1 yeast inh = blocks the NALP1 inflammasome reconstituted in yeast | inhibition, % at 10 µM | actives 0.61% (n = 280,000) | AID 2071 | S. cerevisiae NALP1/ASC/caspase-1 growth, X-gal OD620, 72 h; in the data active = inhibition mostly above about 24%, no sharp cut-off; inactive = mostly below about 32%
tim23-1 inh = inhibits growth of tim23-1 mutant yeast; inhibition, % at 20 µM; S. cerevisiae tim23-1 growth, BacTiter-Glo luminescence, 24 h; actives 1.3% (n = 330,000);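 active = growth inhibition of the mutant yeast at or above 50%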;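 also: temperature-sensitive mutant grown at 25 °C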
tim10-1 inh = inhibits growth of tim10-1 mutant yeast | S. cerevisiae tim10-1 ts strain growth, BacTiter-Glo, 24 h | inhibition, % at 20 µM | actives 2.2% (n = 330,000);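 active = inhibition of at least 40%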;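 also: mutant grown at 25 °C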
TIM10 inh = growth inhibitors of TIM10 yeast strain | S. cerevisiae TIM10 strain growth, BacTiter-Glo luminescence, 24 h | inhibition, % at 10 µM | actives 1.4% (n = 330,000) | AID 463195;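 active = inhibition of 40% or more at the single tested concentration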;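 also: wild-type TIM10 isogenic control strain grown at permissive 25 °C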
NALP3 yeast conf = confirmation of NALP3 inhibitors in yeast; actives 81% (n = 1,300); yeast expressing human NALP3, luminescence; shares compounds with NALP3 yeast inh; inhibition, % at 10 µM; in the data active = inhibition above about 48%
Casp1-ASC yeast = caspase-1-ASC yeast counter-screen hit; AID 488784; inhibition, % at 10 µM; actives 66% (n = 1,000); shares compounds with NALP3 yeast inh; yeast expressing Caspase-1-ASC, luminescence counter screen
NALP3 yeast rt = retest-confirmed inhibitor of NALP3 in yeast; shares compounds with NALP3 yeast inh; yeast expressing human NALP3, luminescence read-out; inhibition, % at 10 µM; actives 53% (n = 1,000)
tim10-1 conf = confirmation of tim10-1 mutant yeast growth inhibitors | actives 56% (n = 7,400) | shares compounds with tim10-1 inh | S. cerevisiae tim10-1 ts strain growth, BacTiter-Glo, 24 h | inhibition, % at 20 µM;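 active = inhibition of yeast growth at or above a set limit in either of two repeat tests at 20 µM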;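 also: tim10-1 mutant grown at permissive 25 °C to find synthetic lethal compounds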
TIM10 conf = confirmation of TIM10 yeast growth inhibitors; shares compounds with TIM10 inh; S. cerevisiae tim10 strain growth, BacTiter-Glo luminescence, 24 h; inhibition, % at 10 µM; actives 63% (n = 4,600); AID 463215;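 active = inhibition of yeast growth at or above a set limit in either of two replicates at 10 µM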; also: this counterscreen used the strain with wild-type TIM10
tim23-1 conf = tim23-1 yeast growth inhibition, confirmed. shares compounds with tim23-1 inh. S. cerevisiae tim23-1 growth, BacTiter-Glo luminescence, 24 h. inhibition, % at 20 µM. actives 83% (n = 4,400);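 active = inhibition above about 39% in either of two replicate wells at 20 µM, limit read from the data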;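 also: temperature-sensitive tim23-1 mutant grown at 25 °C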
A number is an active result; 0 = inactive; - = no result shown. Shown are actives, neighbours in structure and some others; about 4.2% of the full set was active somewhere. Rule as the data show it, unless noted: active = inhibition above about 50%; inactive = the rest.

SMILES	V-ATPase pH	NALP3 yeast inh	NALP1 yeast inh	tim23-1 inh	tim10-1 inh	TIM10 inh	NALP3 yeast conf	Casp1-ASC yeast	NALP3 yeast rt	tim23-1 conf	others
N#Cc1nc(-c2ccc(F)cc2)oc1NCc1cccc2c1OCO2	0	0	0	0	0	0	-	-	-	-
O=c1c2ccccc2nc(-c2ccc([N+](=O)[O-])cc2)n1O	0	58.0	0	51.6	0	0	74.2	51.3	57.5	47.2
C#C[C@]1(O)CC[C@H]2[C@@H]3CCc4cc(O)ccc4[C@H]3CC[C@@]21C	0	55.5	49.3	51.6	49.8	0	68.2	51.3	0	49.1	tim10-1 conf=34.2
O=C(Nc1cccc(Cl)c1)c1cc(N=Nc2ccc([N+](=O)[O-])cc2Cl)ccc1O	0	56.5	0	71.2	70.5	0	86.2	0	55.9	77.5	tim10-1 conf=59.7
CCN(CC)C(=O)CSc1nnc([C@@H](N)C(C)C)o1	0	0	-	0	0	0	-	-	-	-
Cc1ccc(/C(N)=N/OC(=O)COc2cccc3ccccc23)cc1	0	-	-	-	-	-	-	-	-	-
O=C(N/N=C/c1ccccc1F)NC12CC3CC(CC(C3)C1)C2	0	0	0	0	0	0	-	-	-	-
Cc1onc(-c2ccccc2)c1C(=O)N(Cc1ccccc1)C(C)C	0	0	0	0	0	0	-	-	-	-
Cc1ccc(O)c(N=Nc2nccs2)c1	0	89.8	-	72.3	0	50.1	90.6	98.7	95.6	70.8	TIM10 conf=68.1
Cc1ccc(C)c(NC(=S)NCCN(C2CCCCC2)C2CCCC2)c1	0	0	0	0	0	0	-	-	-	-
C[C@@]12C(=O)Nc3ccc(Br)cc3C(=O)N1[C@H]1c3ccccc3OC[C@@H]1[C@@H]2c1ccccc1	0	87.5	-	61.5	0	0	89.4	89.8	74.2	57.5
CN(c1ccccc1)S(=O)(=O)c1cccc(NC(=O)c2ccc(=O)[nH]n2)c1	0	0	-	0	0	0	-	-	-	-
Cc1ccc(NCC(=O)c2ccccc2)cc1Cl	0	0	0	0	0	0	-	-	-	-
CN1CCN(C(c2ccc(Br)cc2)c2cc(Cl)c3cccnc3c2O)CC1 (configuration not stated)	0	57.3	0	65.6	0	0	0	-	-	77.2
CC1CC(C)CN(C(=O)Cn2cc(C=O)c3ccccc32)C1 (configuration not stated)	0	0	0	0	0	0	-	-	-	-
CCCn1nnc(NC(=O)c2sc3ccccc3c2Cl)n1	0	50.7	0	52.5	0	0	54.5	0	0	42.0
N#C/C(=C\c1ccc(O)cc1)c1nc2ccccc2o1	0	71.0	0	54.4	0	0	77.2	84.9	80.0	61.3
CCOc1ccc(-c2nc[nH]c2[N+](=O)[O-])cc1	0	0	0	0	0	0	-	-	-	-
O=C(N/N=C/c1ccsc1)c1cc2ccccc2o1	0	72.2	0	56.3	46.2	54.9	86.8	70.8	75.0	66.7	tim10-1 conf=0;TIM10 conf=47.5
Cc1csc(=O)n1CC(=O)OC(C)C(=O)Nc1cccc(Cl)c1 (configuration not stated)	0	0	-	0	0	0	-	-	-	-
CC(=O)Nc1cccc(-c2cc(-c3c(Cl)cccc3Cl)no2)c1	0	52.0	-	61.4	0	44.0	0	53.0	51.6	40.7	TIM10 conf=0
Cc1nn(-c2cccc(C(F)(F)F)c2)c(Cl)c1/C=N/Nc1cccc(C(=O)O)c1	0	-	0	-	-	-	-	-	-	-
CCN(CC)CCN(C(=O)c1ccc2c(c1)CCCC2)c1nc2ccc(C)cc2s1	0	0	0	0	0	0	-	-	-	-
O=C(COC(=O)c1ccc(Cl)c([N+](=O)[O-])c1)NC1CCCC1	0	0	0	0	0	0	-	-	-	-
CC(=O)Nc1nnc(SCC(=O)c2ccc(F)cc2)s1	0	0	0	0	0	0	-	-	-	-
SMILES	V-ATPase pH	NALP3 yeast inh	NALP1 yeast inh	tim23-1 inh	tim10-1 inh	TIM10 inh	NALP3 yeast conf	Casp1-ASC yeast	NALP3 yeast rt	tim23-1 conf	others
C/C(=N\NC(=O)c1cccc(Br)c1)c1ccccn1	0	61.4	0	51.7	0	0	83.9	84.7	69.0	0
O=C(Nc1ccc2c(c1)OCCO2)c1cccc(Cl)c1	0	52.9	0	51.5	0	0	70.3	0	0	57.0
CC1CN(C(=S)Nc2ccccc2C(F)(F)F)CC(C)O1 (configuration not stated)	0	0	0	0	0	0	-	-	-	-
O=Cc1cn(-c2ccccc2)nc1-c1ccccc1	0	60.3	0	68.3	0	57.9	72.1	60.0	53.0	69.5	TIM10 conf=63.8
CCOC(=O)c1cnc2c(N=Nc3ccccc3)c(N)nn2c1N	0	0	0	0	0	0	-	-	-	-
O=C(CCCNC(=O)/C(=C/c1ccccc1F)NC(=O)c1ccccc1)OCc1ccccc1	0	0	0	0	0	0	-	-	-	-
O=S1(=O)Nc2c(ccc3cccnc23)-c2ccccc21	0	69.6	0	70.0	0	47.9	85.6	98.3	91.3	47.2	TIM10 conf=56.9
CCOc1ccc(CN(C)C(=O)c2cccc(S(=O)(=O)N3CCCC3)c2)cc1OC	0	0	-	0	0	0	-	-	-	-
CCOC(=O)C1CCCN(c2c(NCC3CCCN3CC)c(=O)c2=O)C1 (configuration not stated)	0	0	0	0	0	0	-	-	-	-
O=C(/C=C/c1ccnc2ccccc12)c1cccs1	0	53.2	0	66.7	70.9	78.5	72.5	-	-	0	tim10-1 conf=71.8;TIM10 conf=83.0
CC(Oc1cccc(Cl)c1)C(=O)Nc1nc(-c2ccccn2)cs1 (configuration not stated)	0	50.0	-	66.9	0	0	64.2	74.3	61.1	55.0
O=C(Nc1ccc(F)c(Cl)c1)c1ccccc1	0	61.3	-	64.3	0	0	82.2	70.0	63.1	66.9
COc1cc2c(c(OC)c1OC)C(c1ccc3c(c1)OCO3)CC(=O)O2 (configuration not stated)	0	-	-	0	0	0	-	-	-	-
O=C(Nc1ccc2oc(-c3ccccc3)nc2c1)c1ccco1	0	76.5	0	51.2	0	63.9	0	-	-	78.6	TIM10 conf=0
Cc1ccc2c(c1)C(=O)N1[C@H]3c4ccccc4OC[C@@H]3[C@H](c3ccccc3)[C@]1(C)C(=O)N2	0	70.1	-	57.5	0	0	83.1	84.2	72.7	60.2
Cc1cccc(NC(=O)c2cc3ccccc3o2)c1	0	54.1	0	53.7	0	0	72.0	58.8	52.5	41.1
O=C(Nc1cccc(Br)c1)c1cc2ccccc2o1	0	64.0	0	52.5	0	47.0	62.3	0	60.0	62.4	TIM10 conf=48.6
